# According to article PMC9911399, “Two distinct binding modes provide the RNA-binding protein RbFox with extraordinary sequence specificity”:
# Changes are numbered by the printed parent chain; changes in the protein carry UniProt numbers. The full ranking holds about 16,000 sequences; the median of “ka relative to ugcaugu” is about 0.0091, and the highest 2% start at about 0.032. The entries come from a sample that favours the highest values as a whole.
# T1: RBFOX1 RRM (Homo sapiens, UniProt Q9NWB1 109-208)
# T1 sequence: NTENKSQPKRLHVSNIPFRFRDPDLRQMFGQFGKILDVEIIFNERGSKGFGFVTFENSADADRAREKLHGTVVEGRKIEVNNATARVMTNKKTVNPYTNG
# B1: UAAGGUC (DNA:RNA)
# RNA: GGGAGACCGGAAUUCAGAUUGUCCUAAGGUCUUAAAUCCCGUCGUAGCCACCA
# DNA 1: CAATCTGAATTCCGGTCTCCC
# DNA 2: TGGTGGCTACGACGGGATT
# B2: UACUCGA (DNA:RNA)
# RNA: B1 RNA with A27C, G28U, G29C, U30G, C31A
# DNA 1: CAATCTGAATTCCGGTCTCCC
# DNA 2: TGGTGGCTACGACGGGATT
# B3: AUACUGG (DNA:RNA)
# RNA: B1 RNA with U25A, A26U, G28C, G29U, U30G, C31G
# DNA 1: CAATCTGAATTCCGGTCTCCC
# DNA 2: TGGTGGCTACGACGGGATT
# B4: GUUACCU (DNA:RNA)
# RNA: GGGAGACCGGAAUUCAGAUUGUCCGUUACCUUUAAAUCCCGUCGUAGCCACCA
# DNA 1: CAATCTGAATTCCGGTCTCCC
# DNA 2: TGGTGGCTACGACGGGATT
# B5: CCCUACU (DNA:RNA)
# RNA: B4 RNA with G25C, U26C, U27C, A28U, C29A
# DNA 1: CAATCTGAATTCCGGTCTCCC
# DNA 2: TGGTGGCTACGACGGGATT
# B6: UGGGACC (DNA:RNA)
# RNA: B1 RNA with A26G, A27G, G29A, U30C
# DNA 1: CAATCTGAATTCCGGTCTCCC
# DNA 2: TGGTGGCTACGACGGGATT
# B7: UGGGUCA (DNA:RNA)
# RNA: B1 RNA with A26G, A27G, G29U, U30C, C31A
# DNA 1: CAATCTGAATTCCGGTCTCCC
# DNA 2: TGGTGGCTACGACGGGATT
# B8: UGGGUCC (DNA:RNA)
# RNA: B1 RNA with A26G, A27G, G29U, U30C
# DNA 1: CAATCTGAATTCCGGTCTCCC
# DNA 2: TGGTGGCTACGACGGGATT
# B9: UGGGUCG (DNA:RNA)
# RNA: B1 RNA with A26G, A27G, G29U, U30C, C31G
# DNA 1: CAATCTGAATTCCGGTCTCCC
# DNA 2: TGGTGGCTACGACGGGATT
# B10: UGGUCCG (DNA:RNA)
# RNA: B4 RNA with G25U, U26G, U27G, A28U, U31G
# DNA 1: CAATCTGAATTCCGGTCTCCC
# DNA 2: TGGTGGCTACGACGGGATT
# B11: CUGGUCC (DNA:RNA)
# RNA: B4 RNA with G25C, U27G, A28G, C29U, U31C
# DNA 1: CAATCTGAATTCCGGTCTCCC
# DNA 2: TGGTGGCTACGACGGGATT
# B12: UCAAUCC (DNA:RNA)
# RNA: B1 RNA with A26C, G28A, G29U, U30C
# DNA 1: CAATCTGAATTCCGGTCTCCC
# DNA 2: TGGTGGCTACGACGGGATT
# B13: UAUUGCC (DNA:RNA)
# RNA: B1 RNA with A27U, G28U, U30C
# DNA 1: CAATCTGAATTCCGGTCTCCC
# DNA 2: TGGTGGCTACGACGGGATT
# B14: UGUUAGC (DNA:RNA)
# RNA: B1 RNA with A26G, A27U, G28U, G29A, U30G
# DNA 1: CAATCTGAATTCCGGTCTCCC
# DNA 2: TGGTGGCTACGACGGGATT
# B15: GACUGAA (DNA:RNA)
# RNA: B1 RNA with U25G, A27C, G28U, U30A, C31A
# DNA 1: CAATCTGAATTCCGGTCTCCC
# DNA 2: TGGTGGCTACGACGGGATT
# B16: UUCAGCC (DNA:RNA)
# RNA: B4 RNA with G25U, U27C, C29G, U31C
# DNA 1: CAATCTGAATTCCGGTCTCCC
# DNA 2: TGGTGGCTACGACGGGATT
# B17: ACCUUCG (DNA:RNA)
# RNA: B4 RNA with G25A, U26C, U27C, A28U, C29U, U31G
# DNA 1: CAATCTGAATTCCGGTCTCCC
# DNA 2: TGGTGGCTACGACGGGATT
# B18: ACCUAAG (DNA:RNA)
# RNA: GGGAGACCGGAAUUCAGAUUGUCCACCUAAGUUAAAUCCCGUCGUAGCCACCA
# DNA 1: CAATCTGAATTCCGGTCTCCC
# DNA 2: TGGTGGCTACGACGGGATT
# B19: UUACAAU (DNA:RNA)
# RNA: B18 RNA with A25U, C26U, C27A, U28C, G31U
# DNA 1: CAATCTGAATTCCGGTCTCCC
# DNA 2: TGGTGGCTACGACGGGATT
# B20: GAUUGAC (DNA:RNA)
# RNA: B1 RNA with U25G, A27U, G28U, U30A
# DNA 1: CAATCTGAATTCCGGTCTCCC
# DNA 2: TGGTGGCTACGACGGGATT
# B21: UAGUCCU (DNA:RNA)
# RNA: B4 RNA with G25U, U26A, U27G, A28U
# DNA 1: CAATCTGAATTCCGGTCTCCC
# DNA 2: TGGTGGCTACGACGGGATT
# B22: GUACGUA (DNA:RNA)
# RNA: B1 RNA with U25G, A26U, G28C, C31A
# DNA 1: CAATCTGAATTCCGGTCTCCC
# DNA 2: TGGTGGCTACGACGGGATT
# B23: CUUUCCU (DNA:RNA)
# RNA: B4 RNA with G25C, A28U
# DNA 1: CAATCTGAATTCCGGTCTCCC
# DNA 2: TGGTGGCTACGACGGGATT
# B24: UCGUCGG (DNA:RNA)
# RNA: B18 RNA with A25U, C27G, A29C, A30G
# DNA 1: CAATCTGAATTCCGGTCTCCC
# DNA 2: TGGTGGCTACGACGGGATT
# B25: GUCUCGA (DNA:RNA)
# RNA: B4 RNA with U27C, A28U, C30G, U31A
# DNA 1: CAATCTGAATTCCGGTCTCCC
# DNA 2: TGGTGGCTACGACGGGATT
# B26: UCGUCGA (DNA:RNA)
# RNA: B18 RNA with A25U, C27G, A29C, A30G, G31A
# DNA 1: CAATCTGAATTCCGGTCTCCC
# DNA 2: TGGTGGCTACGACGGGATT
# B27: CGGCUCG (DNA:RNA)
# RNA: B18 RNA with A25C, C26G, C27G, U28C, A29U, A30C
# DNA 1: CAATCTGAATTCCGGTCTCCC
# DNA 2: TGGTGGCTACGACGGGATT
# B28: UCCUCGA (DNA:RNA)
# RNA: B18 RNA with A25U, A29C, A30G, G31A
# DNA 1: CAATCTGAATTCCGGTCTCCC
# DNA 2: TGGTGGCTACGACGGGATT
# B29: GGCUCGA (DNA:RNA)
# RNA: B18 RNA with A25G, C26G, A29C, A30G, G31A
# DNA 1: CAATCTGAATTCCGGTCTCCC
# DNA 2: TGGTGGCTACGACGGGATT
# B30: UGCUCGA (DNA:RNA)
# RNA: B18 RNA with A25U, C26G, A29C, A30G, G31A
# DNA 1: CAATCTGAATTCCGGTCTCCC
# DNA 2: TGGTGGCTACGACGGGATT
# B31: CGCUCGG (DNA:RNA)
# RNA: B18 RNA with A25C, C26G, A29C, A30G
# DNA 1: CAATCTGAATTCCGGTCTCCC
# DNA 2: TGGTGGCTACGACGGGATT
# B32: UGCUCGG (DNA:RNA)
# RNA: B18 RNA with A25U, C26G, A29C, A30G
# DNA 1: CAATCTGAATTCCGGTCTCCC
# DNA 2: TGGTGGCTACGACGGGATT
# Target: T1, RBFOX1 RRM
# Assay: EMSA; HiTS-Eq, 1 nM pool, 10 min; buffer printed only for the single-RNA assays: 10 mM Tris pH 7.5, 150 mM NaCl, 3.4 mM EDTA, 0.001% NP-40, 30 C
# Conditions: tags: His6 N-terminal (pET28a); label: 5' 32P
# In short: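 Relative association constants, normalised to the cognate motif, were derived by comparing read counts of each RNA species with those of the control reaction. The RNA sequenced was the free fraction, separated by 8% native PAGE after a 10 min equilibration in 50 µL of 1 nM 5′-radiolabelled RNA (7 randomized nucleotides) with increasing concentrations of purified wild-type or mutant RbFox RRM.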
row,Binder,binding signal
1,B1,0.0168 KA relative to UGCAUGU
2,B2,0.0112 KA relative to UGCAUGU
3,B3,0.00795 KA relative to UGCAUGU
4,B4,0.00787 KA relative to UGCAUGU
5,B5,0.00609 KA relative to UGCAUGU
6,B6,0.0142 KA relative to UGCAUGU
7,B7,0.0232 KA relative to UGCAUGU
8,B8,0.0332 KA relative to UGCAUGU
9,B9,0.0407 KA relative to UGCAUGU
10,B10,0.017 KA relative to UGCAUGU
11,B11,0.0227 KA relative to UGCAUGU
12,B12,0.00161 KA relative to UGCAUGU
13,B13,0.012 KA relative to UGCAUGU
14,B14,0.0176 KA relative to UGCAUGU
15,B15,0.0274 KA relative to UGCAUGU
16,B16,0.0103 KA relative to UGCAUGU

row,Binder,binding signal
1,B17,0.00839 KA relative to UGCAUGU
2,B18,0.00359 KA relative to UGCAUGU
3,B19,0.00107 KA relative to UGCAUGU
4,B20,0.0228 KA relative to UGCAUGU
5,B21,0.00776 KA relative to UGCAUGU
6,B22,0.0085 KA relative to UGCAUGU
7,B23,0.0054 KA relative to UGCAUGU
8,B24,0.0171 KA relative to UGCAUGU
9,B25,0.0166 KA relative to UGCAUGU
10,B26,0.014 KA relative to UGCAUGU
11,B27,0.0112 KA relative to UGCAUGU
12,B28,0.00976 KA relative to UGCAUGU
13,B29,0.033 KA relative to UGCAUGU
14,B30,0.0363 KA relative to UGCAUGU
15,B31,0.0166 KA relative to UGCAUGU
16,B32,0.0361 KA relative to UGCAUGU
